Where “and” joins values, the source holds several entries; their conditions need not be identical. Equal values may be shown once. Calls of active or inactive are those of the source. Unless noted, no stated cut-off is given here; in the data, active means parasite load remaining mostly below about 12% (no sharp cut-off); inactive means mostly above about 10%.

One assay can be described thus: glutamate transport activators, MN-1 cells, MN-1 cell line (AID 1612).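 Further: tested at 1 µM final; 0% = mean of DMSO vehicle wells on each plate; positive means more glutamate uptake than control and negative means less.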 Particulars: MN-1 motor neuron cells, stronger effect = higher value.
As for `OC(c1cc(C(F)(F)F)nc2c(C(F)(F)F)cccc12)C1CCCCN1` (configuration not stated), the glutamate uptake change was -3.13%.
The same measure, in the same setting: the same measure for `C=CC[C@@H]1/C=C(\C)C[C@H](C)C[C@H](OC)[C@H]2O[C@@](O)(C(=O)C(=O)N3CCCC[C@H]3C(=O)O[C@H](/C(C)=C/[C@@H]3CC[C@@H](O)[C@H](OC)C3)[C@H](C)[C@@H](O)CC1=O)[C@H](C)C[C@@H]2OC`: 0%; for `COc1ccc(C2Sc3ccccc3N(CCN(C)C)C(=O)C2OC(C)=O)cc1` (configuration not stated): 4.81%.

The nature of the next assay: 75Q-TubH aggregate inhibition, S. cerevisiae, yeast (AID 1616). Particulars: S. cerevisiae 75Q-TubH polyglutamine aggregation suppression; stronger effect = higher value.
The compound `OC(c1cc(C(F)(F)F)nc2c(C(F)(F)F)cccc12)C1CCCCN1` (configuration not stated) had an aggregation suppression score of 1.65.
Regarding `C=CC[C@@H]1/C=C(\C)C[C@H](C)C[C@H](OC)[C@H]2O[C@@](O)(C(=O)C(=O)N3CCCC[C@H]3C(=O)O[C@H](/C(C)=C/[C@@H]3CC[C@@H](O)[C@H](OC)C3)[C@H](C)[C@@H](O)CC1=O)[C@H](C)C[C@@H]2OC`, the aggregation suppression score was 0.207.
Turning to `COc1ccc(C2Sc3ccccc3N(CCN(C)C)C(=O)C2OC(C)=O)cc1` (configuration not stated), the aggregation suppression score was determined as 0.716.

The nature of another assay: compounds altering circadian rhythm period length – cell-based, LOPAC library, luminescence reporter (AID 2774; call rule not given here;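 further: values are relative to mean of DMSO wells on each plate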). The following applies: circadian reporter cells, at 7 µM, actives lie on both sides.
With `CC1CC2C3CCC4=CC(=O)C=C[C@]4(C)[C@@]3(F)[C@@H](O)C[C@]2(C)[C@@]1(O)C(=O)CO` (some centres not stated), the period change is -0.45 h (inactive).
Consider `Nc1nc(N)c2nc(CNc3ccc(C(=O)NC(CCC(=O)O)C(=O)O)cc3)cnc2n1` (configuration not stated), for which the period change was -0.245 h (inactive).
Take `CCCCS(=N)(=O)CCC(N)C(=O)O` (configuration not stated): the period change was -0.105 h (inactive).
For the compound `CC1=C(C(=O)O)N2C(=O)[C@@H](NC(=O)C(N)c3ccccc3)[C@H]2SC1` (some centres not stated), the period change is 0.02 h (inactive).
As for `CC(C)NC[C@H](O)COc1cccc2ccccc12`, the period change was 0.145 h (inactive).

A short description of the next assay: compounds altering viability of human ES cells (AID 493140; call rule not given here;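 further: cells exposed to compounds for four days before counting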). Particulars: human embryonic stem cell survival screen; stronger effect = higher value.
On to `OC(c1cc(C(F)(F)F)nc2c(C(F)(F)F)cccc12)C1CCCCN1` (configuration not stated), for which the survival was 3.83 (inactive).
Turning to `Cc1cc2nc3c(=O)[nH]c(=O)nc-3n(CC(O)C(O)C(O)CO)c2cc1C` (configuration not stated), the survival was 1.58 (inactive).
Regarding `CN[C@@H]1[C@H](O[C@H]2[C@H](O[C@@H]3[C@@H](O)[C@H](O)[C@@H](N=C(N)N)[C@H](O)[C@H]3N=C(N)N)O[C@@H](C)[C@]2(O)C=O)O[C@@H](CO)[C@H](O)[C@H]1O`, the survival is 20.6 (inactive).

The nature of a further assay: P. berghei load reduction in hepatocytes – cell-based, HepG2, luciferase luminescence, HepG2 viability, primary screen (AID 624349).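 Further: 100% = mean of DMSO negative control wells on the same plate.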 Particulars: P. berghei liver stage in HepG2, luciferase luminescence, concentration not given here; parasite load remaining: stronger effect = lower value; viability: measured here: HepG2 viability without parasites.
One may read the viability as a read-out of living cells in per cent, often relative to untreated cells. Take `Cc1c(-c2cnccn2)ssc1=S`: the viability stood at 65% and the parasite load remaining is 10.1% (inactive).
With `CC(NCCc1ccc(O)cc1)C(O)c1ccc(O)cc1` (configuration not stated), the viability was 69.7% and 91.3%; the parasite load remaining was 92.5% (inactive) and 43.7% (inactive).
For the compound `N[C@@H](CC(=O)N1CCn2c(nnc2C(F)(F)F)C1)Cc1cc(F)c(F)cc1F`, the viability was 95.5% and the parasite load remaining is 48.9% (inactive).
The like results for `OC[C@@H](O)[C@@H](O)[C@H](O)[C@@H](O)CO` were, in that order, 97.5% and 34.8% (inactive).
The like results for `CC1CC2C3CCC4=CC(=O)C=C[C@]4(C)[C@@]3(F)[C@@H](O)C[C@]2(C)[C@@]1(O)C(=O)CO` (some centres not stated) were, in that order, 71.5% and 123% (inactive).
With `CC(C)(CO)[C@@H](O)C(=O)NCCC(=O)O`, the viability was 107% and 75%; the parasite load remaining is 90.7% (inactive) and 34.6% (inactive).
Consider `CN(C)CC[C@H](c1ccc(Cl)cc1)c1ccccn1`, for which the parasite load remaining was 101% (inactive) and 66.4% (inactive); the viability was 77.5% and 96.6%.
In the case of `Nc1nc(N)c2nc(CNc3ccc(C(=O)NC(CCC(=O)O)C(=O)O)cc3)cnc2n1` (configuration not stated), the viability was 70.2% and the parasite load remaining is 160% (inactive).
In the case of `Cc1cc2nc3c(=O)[nH]c(=O)nc-3n(CC(O)C(O)C(O)CO)c2cc1C` (configuration not stated), the viability is 87.6% and 75.7% and 118%; the parasite load remaining was 149% (inactive) and 66% (inactive) and 85.7% (inactive).
As to `CN[C@@H]1[C@H](O[C@H]2[C@H](O[C@@H]3[C@@H](O)[C@H](O)[C@@H](N=C(N)N)[C@H](O)[C@H]3N=C(N)N)O[C@@H](C)[C@]2(O)C=O)O[C@@H](CO)[C@H](O)[C@H]1O`, the parasite load remaining is 51.2% (inactive) and 45.6% (inactive) and 35.8% (inactive); the viability is 118% and 97.5% and 75%.
In the case of `Cc1coc2c1C(=O)C(=O)c1c-2ccc2c1CCCC2(C)C`, the viability turned out to be 97.5% and the parasite load remaining was 23.1% (inactive).
The like results for `Nc1nc(F)nc2c1ncn2[C@@H]1O[C@H](COP(=O)(O)O)[C@@H](O)[C@@H]1O` were, in that order, 105% and 22.2% (inactive).
`CC[C@]1(O)CC2CN(CCc3c([nH]c4ccccc34)[C@@](C(=O)OC)(c3cc4c(cc3OC)N(C)[C@H]3[C@@](O)(C(=O)OC)[C@H](OC(C)=O)[C@]5(CC)C=CCN6CC[C@]43[C@@H]65)C2)C1` (some centres not stated): the viability is 113% and 91%; the parasite load remaining is 45.7% (inactive) and 54.9% (inactive).
Consider `CC1=C(C(=O)O)N2C(=O)[C@@H](NC(=O)C(N)c3ccccc3)[C@H]2SC1` (some centres not stated), for which the viability was 72.1% and 86.5%; the parasite load remaining was 96% (inactive) and 49.4% (inactive).

The record behind these values is PubChem BioAssay.
